Results published in the supplement of paper PMC3334620.
In all, about 33,000 sequences were measured (“E-score (-0.5 to 0.5)”: median about -8e-05, highest 2% from about 0.23 on). Many of the other results were omitted from the sample, so the highest values are more common in it than they were.

These sequences were tested against T1, Nrg2 (UniProt P38082) (assay: PBM E-score (8-mer binding enrichment) (E-score (-0.5 to 0.5)); higher = stronger / more preferred TF binding). Conditions: protein concentration: 100 nM; construct: GST-full length.
T1 sequence: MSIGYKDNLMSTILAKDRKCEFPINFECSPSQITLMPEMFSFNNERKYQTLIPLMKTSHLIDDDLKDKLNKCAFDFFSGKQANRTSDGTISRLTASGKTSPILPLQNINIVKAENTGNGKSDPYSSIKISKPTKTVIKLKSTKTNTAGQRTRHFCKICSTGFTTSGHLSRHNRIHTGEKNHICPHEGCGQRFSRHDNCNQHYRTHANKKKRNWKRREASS
Experimental: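 Universal 'all 10-mer' protein binding microarrays (Agilent AMADID 015681) probed with GST-tagged S. cerevisiae TFs (full-length or DBD) made by in vitro transcription/translation (PURExpress), about 100-200 nM. Bound TF was detected with fluorescent anti-GST. Each ungapped 8-mer (which stands for itself and its reverse complement) is scored by the PBM enrichment score (E-score), a modified Wilcoxon-Mann-Whitney statistic from -0.5 to +0.5, computed with the Universal PBM Analysis Suite. Scale: above 0.35 generally sequence-specific binding.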

| Sequence | PBM E-score |
| --- | --- |
| GGTGGGGA | 0.265 |
| CCATTTAA | -0.00324 |
| ACTACTAA | -0.00741 |
| GACTCACA | 0.0103 |
| AAGAGCAT | -0.0179 |
| ATTGAGAA | 0.232 |
| GTACTACA | 0.191 |
| AACTCGGC | 0.245 |
| ATGATCTA | 0.236 |
| CTTGATGC | -0.0811 |
| TGGTGAAA | -0.0676 |
| ACCCTGGA | 0.279 |
| AGCCTGGG | -0.159 |
| CAGGCGCG | 0.231 |
| GGTTCACA | 0.103 |
| ATCTATGG | -0.0899 |
| GAGTAGGC | -0.0622 |
| AGCCAAAC | 0.121 |
| TCCGGCCA | 0.00685 |
| AGAATCAT | 0.0757 |
| AATTGCAA | 0.0259 |
| AATCGCGA | 0.185 |
| GATCTCAA | 0.115 |
| GCGTCGTA | 0.0775 |
| CGCCCGCA | 0.229 |

| Sequence | PBM E-score |
| --- | --- |
| AATGGGGA | 0.0109 |
| AAATGCTA | 0.0225 |
| CCTATCGC | -0.134 |
| TGAGTTAA | 0.0318 |
| ACACTCTC | 0.104 |
| TCCACCGA | -0.0753 |
| GGATACAC | -0.0641 |
| CACCCTGA | 0.201 |
| ACACTAAA | 0.271 |
| AAGGCCCA | -0.13 |
| CCTCCAAA | -0.0762 |
| CGCGCGTC | 0.262 |
| ATTAACTA | 0.136 |
| TAGGACAA | 0.049 |
| GCAGGGGA | -0.192 |
| TAATATAA | 0.302 |
| ATTCGGGA | 0.0112 |
| ATGGGGTC | 0.299 |
| ATCCCGCG | 0.294 |
| GGACCACC | 0.0365 |
| CTTAAAAC | 0.0325 |
| ATATTAAC | 0.176 |
| ACCGCATA | 0.0956 |
| CAGAGGGG | -0.314 |
| GACCCCTA | 0.151 |

| Sequence | PBM E-score |
| --- | --- |
| AACGCAGA | -0.0108 |
| TCTTCTAA | -0.0126 |
| AAACAATT | 0.137 |
| CAACAGGG | 0.312 |
| CTCATCAG | 0.247 |
| AAGCGCTC | 0.0396 |
| ATTATTCG | 0.295 |
| GATGCGGC | -0.094 |
| CGCAATAA | 0.211 |
| TCTGACCA | 0.216 |
| AATCGCCA | 0.0545 |
| CGGGCCCC | 0.119 |
| CTTCGATC | -0.00647 |
| AATTAGTC | 0.107 |
| ACTCGCGC | 0.0455 |
| AGGACCCA | -0.179 |
| ATAGGTTA | -0.00463 |
| CGGTTGAA | 0.101 |
| CGGAACAC | 0.264 |
| ATGCAAGC | 0.0922 |
| ATTGCGAG | 0.0375 |
| CACCGCGC | -0.0311 |
| ATCCCATA | -0.0872 |
| CAAATGAA | -0.0303 |
| ATAGGACA | -0.118 |

| Sequence | PBM E-score |
| --- | --- |
| CCCTGTGC | 0.263 |
| TCCATCGA | -0.021 |
| CCGCGGGA | 0.284 |
| GTCTTTTA | -0.195 |
| ACAAAAAC | 0.0302 |
| AAGGTGCG | -0.0555 |
| AGTTCGAG | 0.223 |
| GTCCCGTA | -0.111 |
| AAAAGGGC | 0.12 |
| ATATAGTC | 0.196 |
| AATACTAG | 0.241 |
| AACATAAT | 0.248 |
| GAACAAAA | 0.195 |
| ACGGACCT | 0.17 |
| AGACTGAC | -0.1 |
| TAAAATGA | 0.254 |
| AATGCAAA | 0.244 |
| TATATAAA | 0.2 |
| GCGCACAA | 0.195 |
| CATGGTTC | 0.0101 |
| CCTCTTTC | -0.184 |
| ACCTGAGC | 0.0385 |
| AGTCGACC | -0.0853 |
| CTAGTACA | 0.0576 |
| ACGTCTTG | -0.0332 |

| Sequence | PBM E-score |
| --- | --- |
| TGTGAACA | -0.0105 |
| CAAGAGAG | -0.0197 |
| ACGTCATC | -0.0886 |
| AACCCGCC | 0.00993 |
| ACCCTCCT | -0.14 |
| ACCCTGTA | 0.347 |
| CTCGATAA | 0.041 |
| AGGGTACT | 0.255 |
| ACCCTGCT | 0.0589 |
| CTGGCCGA | -0.163 |
| AACTAAAA | 0.0978 |
| GGTGAATA | 0.104 |
| ACGAACCA | 0.235 |
| AGTCCATA | 0.0684 |
| ACCCTTAA | 0.152 |
| ACAAAACA | 0.119 |
| AGGGTACC | 0.0534 |
| CCGCGAAA | 0.0786 |
| GTCGCGAA | 0.125 |
| GTCGGAAA | 0.234 |
| CGACGAAA | 0.0993 |
| GAATATCA | 0.0654 |
| CATCTTAC | -0.00815 |
| AGCGGGTC | -0.21 |
| ATTTTCGC | 0.131 |

| Sequence | PBM E-score |
| --- | --- |
| AACCTGGG | -0.131 |
| AACCGCCG | -0.0452 |
| GTTATTAA | 0.182 |
| ATACGCAA | 0.232 |
| AGGCTTCC | 0.0147 |
| CCCCACCC | 0.162 |
| ACTAGTAG | 0.0854 |
| AAGATCGT | 0.0712 |
| AGTGATCA | 0.063 |
| CGGAGATA | 0.0572 |
| ATTCTTTA | -0.0742 |
| GTGCAGCA | -0.172 |
| TATAAATA | 0.255 |
| CACGGGGC | -0.0105 |
| ACGCGCGG | 0.192 |
| AACGGATG | -0.00493 |
| CGCAAAAA | 0.141 |
| AGGGTTTA | 0.235 |
| CGAGTTTA | 0.0171 |
| ATTTAGTA | 0.274 |
| CGGGCTAC | -0.0936 |
| CATTAGTA | 0.112 |
| ACCGATCG | -0.0446 |
| GGACCCCA | 0.236 |
| ACCCTGGC | 0.338 |

| Sequence | PBM E-score |
| --- | --- |
| GGGGACTA | -0.0994 |
| CAGGCCAC | -0.141 |
| GGCGAGCC | -0.0861 |
| CTATTCAA | 0.0974 |
| AAATTTCC | 0.113 |
| GTATAAAC | 0.156 |
| AGACCCAC | 0.0598 |
| AACCGCAA | 0.185 |
| AACTATCG | 0.0118 |
| TCCGTGCA | 0.134 |
| AACGACTC | -0.253 |
| CGCAGAAA | 0.0592 |
| CTGCTTGA | -0.0823 |
| GAGGTTTA | -0.00946 |
| CATTTCGC | 0.184 |
| AGTAATAC | -0.0266 |
| GCTGAGCA | 0.0693 |
| AATTAATA | 0.303 |
| ATATCTCG | 0.0423 |
| ACAACACA | 0.0869 |
| AGACCCTG | 0.431 |
| ACACGCGT | 0.00123 |
| GTTGATAA | 0.232 |
| AGCAAAGA | -0.0188 |
| CAATGATA | 0.128 |

| Sequence | PBM E-score |
| --- | --- |
| AAAGTCTA | -0.0546 |
| GCGGGTCC | -0.0518 |
| CAAAATCG | 0.109 |
| AATACAAC | 0.185 |
| GAGGGTCC | 0.282 |
| AAGACTCA | -0.249 |
| TATATATA | 0.269 |
| CCGGGCGA | -0.0266 |
| GTACGCAA | -0.131 |
| AATTCTAC | 0.231 |
| ACGGTTAG | -0.312 |
| CAAGAACC | 0.172 |
| ACTAAGGG | 0.0502 |
| AGCGCGCC | 0.0741 |
| ATATCATA | 0.174 |
| ACCTATAC | -0.044 |
| AAAAGTAG | 0.0358 |
| ACTGGCCT | -0.0393 |
| ACCCTGCC | 0.0806 |
| ACATAATC | 0.193 |
| ATAAATTC | 0.0818 |
| CGCCCCAG | 0.0362 |
| CGGCGCGA | 0.121 |
| AGAGCTAC | 0.00658 |
| ATAGTAAC | 0.074 |

| Sequence | PBM E-score |
| --- | --- |
| TCCAGCAA | -0.151 |
| AGAAACAA | 0.258 |
| ATCCTGAG | 0.0135 |
| CTGGAATA | 0.193 |
| CTATGATA | 0.0584 |
| AGGTACTA | 0.0762 |
| CTAATATA | 0.13 |
| ATATCAAT | 0.212 |
| GTTGTTAA | 0.241 |
| CTTCGGAC | 0.0444 |
| AGGGTTCA | 0.281 |
| AAGGATTC | -0.124 |
| ATAGTAGC | 0.25 |
| AACAAACA | 0.22 |
| CCGCTGCG | -0.14 |
| AATACAAA | 0.269 |
| AGCTAGCC | -0.0348 |
| ACGGAAGC | -0.0173 |
| ACTAGTAT | 0.246 |
| CGAACAAG | 0.165 |
| CAATACAC | 0.0544 |
